# Records with an inconclusive call do not appear. Where a call stands in place of a potency, no number is given. Active and inactive are the calls of the source. Calls come from the whole dose curve; as a rule, active = well fitted inhibition curve with a large enough effect; inconclusive = small, poorly fitted or top-dose-only effect; inactive = no such curve, though single readings can be large or run the other way.
# Tested on: Zika virus NS2B-NS3 protease (unlinked)
# Test: Optimization of GU AMC qHTS for Zika virus inhibitors: Unlinked NS2B-NS3 protease assay (AID 1347151); note: nearly all actives have a fitted effect of over 80% in size
# Conditions: recombinant ZIKV NS2B-NS3 protease, fluorogenic AMC substrate; series mostly up to 52.5 µM
# In short: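 Percent inhibition is derived from the 15-min change in AMC fluorescence, normalized against no-inhibitor and no-enzyme controls, then fitted to a 4-parameter Hill curve. Aprotinin was the intraplate control.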
# Potency is the fitted concentration of half-maximal effect.
row,Compound,Potency
1,CN1CCC[C@@H]1Cc1c[nH]c2ccc(Nc3ncccc3[N+](=O)[O-])cc12,inactive
2,COC(=O)N1CCN(C(=O)Cc2ccc(Cl)c(Cl)c2)C(CN2CCCC2)C1 (stereo not given),inactive
3,N=C(N)c1ccc(CS(=O)(=O)F)cc1,inactive
4,COc1ccc2[nH]cc(CCN)c2c1,inactive
5,NCCc1ccc(S(=O)(=O)F)cc1,inactive
6,Oc1ccc2c3c1O[C@H]1c4oc5ccccc5c4C[C@@]4(O)C(C2)N(CC2CC2)CCC314 (stereo not given in full),inactive
7,Cc1o[nH]c(=O)c1CC(N)C(=O)O (stereo not given),inactive
8,CC(C)(C)c1cc(C=C(C#N)C#N)cc(C(C)(C)C)c1O,10.6 µM (active)
9,C#CCN[C@H](C)Cc1ccccc1,inactive
10,C[N+]1(C)CCN(c2ccccc2)CC1,inactive
11,C[N+](C)(C)CC#CCOC(=O)Nc1cccc(Cl)c1,inactive
12,C[N+](C)(C)CC#CCN1CCCC1=O,inactive
13,NC(Cc1cc(O)c(O)cc1O)C(=O)O (stereo not given),7.52 µM (active)
14,Nc1cc2c(ncn2CCOCP(=O)(O)O)c(=O)[nH]1,inactive
15,CN1CCc2cc(O)cc3c2[C@H]1Cc1ccc(O)c(O)c1-3,23.8 µM (active)
16,Ic1ccccc1CNC1C2CCN(CC2)C1C(c1ccccc1)c1ccccc1 (stereo not given),inactive
17,O=C1CC[C@@]2(O)C3Cc4ccc(O)c5c4C2(CCN3CC2CC2)[C@H]1O5 (stereo not given in full),inactive
18,CC(N)c1cccc(Cl)c1Cl (stereo not given),inactive
19,NCCCP(=O)(O)O,inactive
20,C[C@H](Cc1ccc2c(c1)OC(C(=O)O)(C(=O)O)O2)NC[C@H](O)c1cccc(Cl)c1,inactive
21,COc1ccc2[nH]c3c(c2c1)CCNC3,26.7 µM (active)
22,CCCN1CC[C@@H]2c3cc(O)ccc3CC[C@@H]21,inactive
23,Nc1ccc(CCN2CCN(c3cccc(C(F)(F)F)c3)CC2)cc1,inactive
24,NC(=O)c1cc(N2CC2)c([N+](=O)[O-])cc1[N+](=O)[O-],inactive
25,CCN1C[C@@]2(COC)C3[C@@H](OC)C4[C@@H]1C3([C@@H]1C[C@]3(O)[C@H](OC(=O)c5ccccc5)[C@@H]1[C@]4(OC(C)=O)[C@@H](O)[C@@H]3OC)[C@H](OC)C[C@H]2O,inactive
26,Cc1c2ccncc2c(C)c2c1[nH]c1ccccc12,21.2 µM (active)
27,CC(=O)OCC1=C(C(=O)O)N2C(=O)[C@@H](NC(=O)CCC[C@@H](N)C(=O)O)[C@H]2SC1,inactive
28,CCCN(CCC)C1Cc2cc(OC)c(OC)cc2C1,inactive
29,CN1CC[C@@]2(C)c3cc(OC(=O)Nc4ccccc4)ccc3N(C)[C@@H]12,inactive
30,CCOC(=O)c1ncn2c1[C@@H]1CCCN1C(=O)c1cc(OC)ccc1-2,inactive
